Results filed as inconclusive are left out. Where a call stands in place of a potency, no number is given. The source made the active and inactive calls. Calls follow the shape of the dose curve; as a rule, active = well fitted cell-killing curve with a large enough effect; inconclusive = small, poorly fitted or top-dose-only effect, or effect the other way; inactive = no such curve, though single readings can be large or run the other way. Numbered stars: 1 amine (or outer) side, 2 acyl side, 3 side chain; on linkers, the order of the positions; unused ones are H or OH. Bridge positions count the residues as written; N and C are the ends. Square brackets hold non-standard residues; d marks the D form. Peptide text beside a SMILES is read from it. I, II: the chains in the order shown. Actinocin(9to1) = Cc1c2oc3c(C)ccc(C(=O)[*:1])c3nc-2c(C(=O)[*:2])c(N)c1=O; NMeV = CN[C@H](C(=O)O)C(C)C; Sar = CNCC(=O)O
experiment: qHTS of pediatric cancer cell lines to identify multiple opportunities for drug repurposing: Confirmatory screen for MG 63 (6-TG R) cells (AID 1347119); conditions: MG-63 (6-TG resistant) osteosarcoma viability; series mostly up to 45.9 µM; also: nearly all actives have a fitted effect of over 55% in size
Excerpt: Drug repurposing or repositioning has been offered as a strategy for drug development in oncology programs. This approach has special potential for childhood cancers and other rare or orphan diseases, where the expected return on new drug development has been a disincentive to pharmaceuticals.
In this project we exploit the poly-pharmacology of drugs to discover new indications via phenotypic screening of a panel of 19 well-characterized cell lines derived from solid tumors seen in children and adolescents. The goal is to identify approved drugs with previously unrecognized anticancer properties that has the potential to reveal new mechanisms and biological processes involved in carcinogenesis or drug resistance. We employed a titration-based paradigm (quantitative high-throughput screening or qHTS), where all compounds were tested at multiple concentrations for their effect on cell viability. Concentration-response curves (CRCs) were derived directly from the primary screen, and both potency and efficacy values were used to identify compounds with robust bioactivity profiles. We screened the NIH Chemical Genomics Center (NCGC) Pharmaceutical Collection (NPC) and Mechanism Interrogation Plate (MIPE) small molecule collections of approved and investigational compounds against these cell lines; and measured metabolically active cells after 48 hours of compound treatment as a proxy for cell viability.
Assay Submitter: Nathalia J. Martinez, National Center for Advancing Translational Sciences, National Institutes of Health, Rockville, MD, USA; email: natalia.martinez@nih.gov
[1] Shen, M et al. Quantitative high-throughput phenotypic screening of pediatric cancer cell lines identifies multiple opportunities for drug repurposing. Oncotarget 2017 Dec 19;9(4):4758-4772. PMID 29435139.
The cells were obtained from University of North Carolina (UNC), Pediatric Preclinical Testing Program (PPT), and Coriell Institute (CI).
qHTS cell viability assay:
Cells were assayed in growth media at a density of 500-1,000 cells/well. Five microliters of cells were dispensed into 1,536-well, white, solid-bottom, TC-treated plates (Greiner Bio One) using a multidrop dispenser and incubated at 37 degrees C, 5% CO2, under a humidified atmosphere for 5 hours. Twenty-three nanoliters of compounds and controls (neutral control DMSO or positive control bortezomib at final concentration of 2.3 µM) were subsequently transferred by Kalypsys pintool. For primary screens, the MIPE collection was tested at 11-point dilutions (final concentrations range from 0.78 nM to 46 µM) and the NPC collection at 8-point dilutions (final concentrations range from 0.59 nM to 46 µM). Compounds tested in follow-up screens were assayed at 11-point dilutions. Cells were incubated for 48 hours, followed by addition of 3 µL of CellTiter-Glo (Promega). After a 15 min incubation at room temperature, samples were analyzed for luminescence intensity using a ViewLux High-throughput CCD imager equipped with clear filters.
Potency is read from the fitted curve at half-maximal effect.

| Structure (SMILES) | Potency |
| --- | --- |
| CN(C)/N=N/c1nc[nH]c1C(N)=O | 0.369 µM (active) |
| COCc1c(C(C)C)nc(C(C)C)c(/C=C/[C@@H](O)C[C@@H](O)CC(=O)O)c1-c1ccc(F)cc1 | 0.0369 µM (active) |
| C[C@H]1C[C@H]2[C@@H]3CCC4=CC(=O)C=C[C@]4(C)[C@@]3(Cl)[C@@H](O)C[C@]2(C)[C@@]1(O)C(=O)CO | inactive |
| C=C1C[C@H]2[C@@H]3C=C(C)C4=CC(=O)CC[C@]4(C)[C@H]3CC[C@]2(C)[C@@]1(OC(C)=O)C(C)=O | inactive |
| CCC(C(=O)OCCN(CC)CC)c1ccccc1 (stereo unspecified) | inactive |
| C[n+]1c2cc(N)ccc2cc2ccc(N)cc21 (tested in a mixture with another compound) | 14.7 µM (active) |
| C[C@]12C=CC(=O)C=C1[C@@H](F)C[C@@H]1[C@@H]2[C@@H](O)C[C@@]2(C)[C@H]1CC[C@]2(O)C(=O)CO | inactive |
| CC(=O)Oc1ccc(C(c2ccc(OC(C)=O)cc2)c2ccccn2)cc1 | 1.17 µM (active) |
| CC(=O)OCC(=O)[C@@]12OC(C)(C)O[C@@H]1C[C@H]1[C@@H]3C[C@H](F)C4=CC(=O)C=C[C@]4(C)[C@@]3(F)[C@@H](O)C[C@@]12C | inactive |
| CC(=O)O[C@]1(C(C)=O)CC[C@H]2[C@@H]3C[C@H](C)C4=CC(=O)CC[C@]4(C)[C@H]3CC[C@@]21C | inactive |
| CC1(C)O[C@@H]2C[C@H]3[C@@H]4C[C@H](F)C5=CC(=O)CC[C@]5(C)[C@H]4[C@@H](O)C[C@]3(C)[C@]2(C(=O)CO)O1 | inactive |
| COc1cccc2c1C(=O)c1c(O)c3c(c(O)c1C2=O)C[C@@](O)(C(=O)CO)C[C@@H]3O[C@H]1C[C@H](N)[C@H](O)[C@H](C)O1 | 5.85 µM (active) |
| C[C@]12CCC(=O)C=C1CC[C@H]1[C@@H]3CC[C@](O)(C(=O)CO)[C@@]3(C)C[C@H](O)[C@@]12F | inactive |
| CC(C)(C(=O)c1cccnc1)c1cccnc1 | inactive |
| Oc1ccc(O)cc1 | inactive |
| C[C@]12C=CC(=O)C=C1CC[C@@H]1[C@@H]2[C@@H](O)C[C@@]2(C)[C@H]1CC[C@]2(O)C(=O)CO | inactive |
| Cc1c2oc3c(C)ccc(C(=O)N[C@@H]4C(=O)N[C@H](C(C)C)C(=O)N5CCC[C@H]5C(=O)N(C)CC(=O)N(C)[C@@H](C(C)C)C(=O)O[C@@H]4C)c3nc-2c(C(=O)N[C@@H]2C(=O)N[C@H](C(C)C)C(=O)N3CCC[C@H]3C(=O)N(C)CC(=O)N(C)[C@@H](C(C)C)C(=O)O[C@@H]2C)c(N)c1=O (I: T[dV]P[Sar][NMeV] / II: T[dV]P[Sar][NMeV]; ester I:1-I:C, II:1-II:C; linker I:N-II:N via Actinocin(9to1)) | 0.0329 µM (active) |
| CCOc1ccc2nc3cc(N)ccc3c(N)c2c1 | inactive |
| OC[C@H]1O[C@@H](n2cnc3c(=S)nc[nH]c32)[C@H](O)[C@@H]1O | inactive |
| O=C(CCCN1CCC(O)(c2ccc(Br)cc2)CC1)c1ccc(F)cc1 | inactive |
| CC(=O)OCC(=O)[C@@]1(O)CC[C@H]2[C@@H]3CCC4=CC(=O)C=C[C@]4(C)[C@H]3[C@@H](O)C[C@@]21C | inactive |
| NC(CO)(CO)CO | inactive |
| CCCCC(CC)CN=C(N)NC(N)=NCCCCCCN=C(N)NC(N)=NCC(CC)CCCC (stereo unspecified) | 2.93 µM (active) |
| COc1cc(C=C2CCC/C(=C\c3ccc(O)c(OC)c3)C2=O)ccc1O | 20.8 µM (active) |
| C[C@@H]1CN(CCCn2c3ccccc3c3ccccc32)C[C@H](C)N1 | inactive |
| CCCCCCC[N+](CC)(CC)CCCCc1ccc(Cl)cc1 | 13.1 µM (active) |

Reference: PubChem BioAssay (NCATS)
